Assay results from PubChem BioAssay AID1159580 (chemical genetic matrix, 2015).
About 2,000 (36%) of roughly 5,500 compounds were called active. About 18% were inconclusive and are not listed. Cut-off read from the data, not from the text of the source: active = normalized growth mostly below about 0.91 (no sharp cut-off); inconclusive = no clear call, values can overlap the other calls; inactive = mostly above about 0.92. The list shows a part of the results.

Test: chemical genetic growth profiling, strain panel (AID 1159580);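 note: tested at 20 µM; growth read once vehicle control cultures reached saturation at 30 °C; 1 = growth at the plate median or of vehicle wells; lower values mean less growth of the strain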
Conditions: S. cerevisiae deletion strains, growth OD
[1] = locus YAL021C, strain ccr4, hits give low values
[2] = locus YAL026C, strain drs2, hits give low values
[3] = locus YAL030W, strain snc1, hits give low values
[4] = locus YBL061C, strain skt5, hits give low values
[5] = locus YBR009C, strain hhf1, hits give low values
[6] = locus YBR023C, strain chs3, hits give low values
[7] = locus YBR171W, strain sec66, hits give low values
[8] = locus YBR231C, strain swc5, hits give low values
[9] = locus YBR279W, strain paf1, hits give low values
[10] = locus YCL011C, strain gbp2, hits give low values
[11] = locus YCL016C, strain dcc1, hits give low values
[12] = locus YCL069W, strain vba3, hits give low values
[13] = locus YCR088W, strain abp1, hits give low values
[14] = locus YDL005C, strain med2, hits give low values
[15] = locus YDL040C, strain nat1, hits give low values
[16] = locus YDR001C, strain nth1, hits give low values
[17] = locus YDR069C, strain doa4, hits give low values
[18] = locus YDR137W, strain rgp1, hits give low values
[19] = locus YDR159W, strain sac3, hits give low values
[20] = locus YDR297W, strain sur2, hits give low values
[21] = locus YDR334W, strain swr1, hits give low values
[22] = locus YDR335W, strain msn5, hits give low values
[23] = locus YDR392W, strain spt3, hits give low values
[24] = locus YEL003W, strain gim4, hits give low values
[25] = locus YEL037C, strain rad23, hits give low values
[26] = locus YEL061C, strain CIN8 (second series), hits give low values
[27] = locus YER015W, strain faa2, hits give low values
[28] = locus YER016W, strain bim1, hits give low values
[29] = locus YER111C, strain swi4, hits give low values
[30] = locus YER155C, strain BEM2 (second series), hits give low values
[31] = locus YFR010W, strain ubp6, hits give low values
[32] = locus YGL167C, strain pmr1, hits give low values
[33] = locus YGL173C, strain kem1, hits give low values
[34] = locus YGL227W, strain vid30, hits give low values
[35] = locus YGL240W, strain doc1, hits give low values
[36] = locus YGL253W, strain hxk2, hits give low values
[37] = locus YHR013C, strain ard1, hits give low values
[38] = locus YHR027C, strain rpn1, hits give low values
[39] = locus YHR030C, strain SLT2, hits give low values
[40] = locus YHR079C, strain IRE1, hits give low values
[41] = locus YHR142W, strain chs7, hits give low values
[42] = locus YJL092W, strain hpr5, hits give low values
[43] = locus YJL095W, strain BCK1 (second series), hits give low values
[44] = locus YJL095W, strain BCK1, hits give low values
[45] = locus YJL115W, strain asf1, hits give low values
[46] = locus YJL129C, strain trk1, hits give low values
[47] = locus YJL154C, strain vps35, hits give low values
[48] = locus YJL164C, strain tpk1, hits give low values
[49] = locus YJL166W, strain qcr8, hits give low values
[50] = locus YJR066W, strain TOR1, hits give low values
[51] = locus YKL160W, strain elf1, hits give low values
[52] = locus YKR026C, strain gcn3, hits give low values
[53] = locus YKR091W, strain srl3, hits give low values
[54] = locus YLL001W, strain dnm1, hits give low values
[55] = locus YLL026W, hits give low values
[56] = locus YLL041C, strain sdh2, hits give low values
[57] = locus YLR027C, strain aat2, hits give low values
[58] = locus YLR113W, strain HOG1, hits give low values
[59] = locus YLR221C, strain rsa3, hits give low values
[60] = locus YLR258W, strain gsy2, hits give low values
[61] = locus YLR262C, strain YPT6 (second series), hits give low values
[62] = locus YLR320W, strain mms22, hits give low values
[63] = locus YLR342W, strain FKS1, hits give low values
[64] = locus YLR357W, strain rsc2, hits give low values
[65] = locus YLR370C, strain arc18, hits give low values
[66] = locus YLR384C, strain iki3, hits give low values
[67] = locus YML120C, strain ndi1, hits give low values
[68] = locus YMR058W, strain fet3, hits give low values
[69] = locus YMR125W, strain sto1, hits give low values
[70] = locus YMR129W, hits give low values
[71] = locus YMR205C, strain PFK2, hits give low values
[72] = locus YMR231W, strain pep5, hits give low values
[73] = locus YNL071W, strain lat1, hits give low values
[74] = locus YNL183C, strain NPR1, hits give low values
[75] = locus YNL209W, strain ssb2, hits give low values
[76] = locus YNL248C, strain rpa49, hits give low values
[77] = locus YNL322C, strain KRE1 (second series), hits give low values
[78] = locus YNR049C, strain mso1, hits give low values
[79] = locus YOR001W, strain rrp6, hits give low values
[80] = locus YOR070C, strain gyp1, hits give low values
[81] = locus YOR080W, strain dia2, hits give low values
[82] = locus YOR083W, strain WHI5, hits give low values
[83] = locus YOR106W, strain vam3, hits give low values
[84] = locus YOR231W, strain MKK1, hits give low values
[85] = locus YOR265W, strain rbl2, hits give low values
[86] = locus YOR270C, strain vph1, hits give low values
[87] = locus YOR290C, strain snf2, hits give low values
[88] = locus YPL051W, strain arl3, hits give low values
[89] = locus YPL078C, strain atp4, hits give low values
[90] = locus YPL106C, strain sse1, hits give low values
[91] = locus YPL240C, strain hsp82, hits give low values
[92] = locus YPL256C, strain CLN2, hits give low values

Measured: normalized growth

Nc1ncn[nH]1
inactive: [1] 0.986 | [2] 1.02 | [3] 1.02 | [4] 1.02 | [5] 1.04 | [6] 1.02 | [7] 1.02 | [8] 1.02 | [9] 1.02 | [10] 1.02 | [11] 1.02 | locus YCL061C, strain MRC1, hits give low values 1.02 | [12] 1.02 | [13] 1.02 | [14] 1.02 | [15] 1.02 | [16] 1.02 | [17] 1.03 | [18] 1 | [19] 1.05 | locus YDR195W, strain ref2 1.01 | [20] 1.01 | [21] 1.02 | [22] 1.02 | [23] 0.966 | [24] 1.02 | [25] 1.02 | [26] 1.01 | [27] 1.02 | [28] 1.03 | [29] 1.02 | [30] 1.04 | [31] 1.02 | [32] 1.02 | [33] 1.02 | [34] 1.02 | [35] 1.05 | [36] 1.01 | [37] 1.01 | [38] 1.02 | [39] 0.995 | [40] 1 | [41] 0.97 | [42] 1.02 | [43] 1.02 | [44] 0.967 | [45] 1.02 | [46] 1 | [47] 1.02 | [48] 1 | [49] 1.01 | locus YJL187C, strain SWE1, hits give low values 1.02 | [50] 0.923 | [51] 0.974 | [52] 1.01 | [53] 1.02 | [54] 1.03 | [55] 1.01 | [56] 1.02 | [57] 1.01 | [58] 0.985 | [59] 0.995 | [60] 1.03 | [61] 1 | [62] 1.03 | [63] 1.01 | [64] 1.06 | [65] 1.01 | [66] 1 | [67] 0.997 | [68] 1.02 | [69] 1.05 | [70] 1.01 | [71] 1.05 | [72] 1.02 | [73] 1.01 | [74] 0.933 | [75] 1.01 | [76] 0.985 | [77] 1 | [78] 1.02 | [79] 1 | [80] 1.03 | [81] 1.02 | [82] 0.979 | [83] 0.987 | [84] 0.988 | [85] 1.01 | [86] 1.02 | [87] 0.982 | [88] 0.988 | [89] 0.982 | [90] 1.05 | [91] 1.02 | [92] 0.96

O=C(O)[C@@H]1CCN1
inactive: locus YAL040C, strain CLN3, hits give low values 1.01 | locus YDR363W, strain ESC2, hits give low values 0.998 | locus YER002W, strain NOP16, hits give low values 0.998 | locus YGR078C, strain PAC10, hits give low values 1.01 | locus YGR229C, strain SMI1, hits give low values 0.984 | locus YMR263W, strain SAP30, hits give low values 0.998 | locus YMR307W, strain GAS1, hits give low values 0.992 | locus YNL153C, strain GIM3, hits give low values 0.996 | locus YNL175C, strain NOP13, hits give low values 1.01 | locus YNL197C, strain WHI3, hits give low values 1.02 | locus YNL224C, strain SQS1, hits give low values 0.963 | locus YOR083W, strain WHI5 (second series), hits give low values 1 | locus YPL055C, strain LGE1, hits give low values 0.996 | locus YPL241C, strain CIN2, hits give low values 1.01

CCOC(=O)n1ccn(C)c1=S
inactive: [1] 0.987 | [2] 0.996 | [3] 0.994 | [4] 1.01 | [5] 0.946 | [6] 1.01 | [7] 0.98 | [8] 0.984 | [9] 1 | [10] 0.997 | [11] 1.03 | [12] 0.984 | [13] 0.99 | [14] 0.99 | [15] 0.985 | [16] 0.982 | [17] 0.994 | [18] 0.96 | [19] 0.881 | locus YDR195W, strain ref2 0.976 | [20] 1 | [21] 0.961 | [22] 1.01 | [23] 0.939 | [24] 0.972 | [25] 0.974 | [26] 0.966 | [27] 0.982 | [28] 1.06 | [29] 0.994 | [30] 0.961 | [31] 0.955 | [32] 0.97 | [33] 0.975 | [34] 0.985 | [35] 0.995 | [36] 0.998 | [37] 1.02 | [38] 0.997 | [39] 1.02 | [40] 1.01 | [41] 1.01 | [42] 0.987 | [43] 0.99 | [44] 1.01 | [45] 0.963 | [46] 0.974 | [47] 0.977 | [48] 0.979 | [49] 0.986 | [50] 0.988 | [51] 1.04 | [52] 0.97 | [53] 0.99 | [54] 0.951 | [55] 0.986 | [56] 0.988 | [57] 0.999 | [58] 0.999 | [59] 0.967 | [60] 1 | [61] 0.929 | [62] 0.931 | [63] 1.01 | [64] 0.99 | [65] 0.998 | [66] 0.981 | [67] 0.974 | [68] 0.991 | [69] 0.971 | [70] 0.979 | [71] 0.983 | [72] 0.988 | [73] 0.98 | [74] 0.971 | [75] 0.985 | [76] 1.04 | [77] 1.01 | [78] 0.999 | [79] 0.949 | [80] 1.01 | [81] 0.998 | [82] 1.01 | [83] 1.02 | [84] 1.02 | [85] 0.988 | [86] 1.02 | [87] 1.05 | [88] 1.06 | [89] 1.05 | [90] 1.04 | [91] 0.994 | [92] 0.98
